Measurements from ChEMBL document CHEMBL1961873, “Compounds: GSK PKIS; Assays: Nanosyn kinase panel” (2012).

How the values were obtained:
[1] = target: Ribosomal protein S6 kinase alpha-6 (Homo sapiens) (UniProt Q9UK32); details: at 1 µM;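 further: each value is a mean inhibition of RSK4 from a GSK PKIS panel screen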
[2] = target: T1, Serine/threonine-protein kinase Sgk1 (Homo sapiens) (UniProt O00141); details: at 0.1 µM
T1 sequence (whole entry): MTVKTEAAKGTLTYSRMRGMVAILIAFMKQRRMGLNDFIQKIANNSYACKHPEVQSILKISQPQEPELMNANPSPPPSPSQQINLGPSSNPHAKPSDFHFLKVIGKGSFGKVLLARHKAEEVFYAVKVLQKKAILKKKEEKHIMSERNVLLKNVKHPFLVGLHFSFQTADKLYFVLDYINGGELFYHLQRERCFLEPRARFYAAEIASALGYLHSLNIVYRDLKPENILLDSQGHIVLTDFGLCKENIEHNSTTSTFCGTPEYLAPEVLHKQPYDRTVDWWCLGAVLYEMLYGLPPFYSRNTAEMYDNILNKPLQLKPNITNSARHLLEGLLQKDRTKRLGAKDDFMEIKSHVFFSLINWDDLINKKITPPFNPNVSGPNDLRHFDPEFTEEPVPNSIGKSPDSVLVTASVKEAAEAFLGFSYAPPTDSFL

[3] = target: T1, Serine/threonine-protein kinase Sgk1 (Homo sapiens); details: at 1 µM
[4] = target: T2, Serine/threonine-protein kinase Sgk2 (Homo sapiens) (UniProt Q9HBY8); details: at 0.1 µM
T2 sequence (whole entry): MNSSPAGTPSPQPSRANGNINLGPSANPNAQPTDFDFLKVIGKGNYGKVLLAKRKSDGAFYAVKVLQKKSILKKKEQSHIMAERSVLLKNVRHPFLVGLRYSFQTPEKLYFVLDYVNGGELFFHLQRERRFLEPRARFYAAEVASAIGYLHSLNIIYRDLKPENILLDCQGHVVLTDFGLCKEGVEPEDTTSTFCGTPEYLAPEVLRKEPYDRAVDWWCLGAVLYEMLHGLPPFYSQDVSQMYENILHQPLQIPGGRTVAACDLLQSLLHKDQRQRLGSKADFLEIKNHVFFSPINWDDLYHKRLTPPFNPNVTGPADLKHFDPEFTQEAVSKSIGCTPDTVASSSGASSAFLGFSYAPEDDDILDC

[5] = target: T2, Serine/threonine-protein kinase Sgk2 (Homo sapiens); details: at 1 µM
[6] = target: T3, Serine/threonine-protein kinase Sgk3 (Homo sapiens) (UniProt Q96BR1); details: at 0.1 µM
T3 sequence (whole entry): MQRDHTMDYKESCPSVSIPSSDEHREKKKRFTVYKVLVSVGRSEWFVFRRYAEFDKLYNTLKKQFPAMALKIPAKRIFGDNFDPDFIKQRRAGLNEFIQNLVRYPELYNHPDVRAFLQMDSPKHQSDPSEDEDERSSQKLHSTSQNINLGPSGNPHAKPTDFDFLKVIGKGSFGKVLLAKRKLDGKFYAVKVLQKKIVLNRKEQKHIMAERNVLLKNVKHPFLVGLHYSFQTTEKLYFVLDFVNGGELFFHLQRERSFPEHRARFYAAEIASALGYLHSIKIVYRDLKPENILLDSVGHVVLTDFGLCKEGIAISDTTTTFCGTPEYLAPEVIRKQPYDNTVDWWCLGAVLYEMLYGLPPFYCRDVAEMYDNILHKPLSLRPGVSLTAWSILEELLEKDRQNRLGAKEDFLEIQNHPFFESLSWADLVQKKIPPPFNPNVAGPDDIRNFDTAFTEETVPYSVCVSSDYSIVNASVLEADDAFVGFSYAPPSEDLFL

[7] = target: T3, Serine/threonine-protein kinase Sgk3 (Homo sapiens); details: at 1 µM
[8] = target: 5'-AMP-activated protein kinase catalytic subunit alpha-1 (Homo sapiens) (UniProt Q13131); details: at 0.1 µM
[9] = target: 5'-AMP-activated protein kinase catalytic subunit alpha-1 (Homo sapiens) (UniProt Q13131); details: at 1 µM
[10] = target: 5'-AMP-activated protein kinase catalytic subunit alpha-2 (Homo sapiens) (UniProt P54646); details: at 0.1 µM
[11] = target: 5'-AMP-activated protein kinase catalytic subunit alpha-2 (Homo sapiens) (UniProt P54646); details: at 1 µM
[12] = target: T4, NUAK family SNF1-like kinase 1 (Homo sapiens) (UniProt O60285); details: at 0.1 µM
T4 sequence (whole entry): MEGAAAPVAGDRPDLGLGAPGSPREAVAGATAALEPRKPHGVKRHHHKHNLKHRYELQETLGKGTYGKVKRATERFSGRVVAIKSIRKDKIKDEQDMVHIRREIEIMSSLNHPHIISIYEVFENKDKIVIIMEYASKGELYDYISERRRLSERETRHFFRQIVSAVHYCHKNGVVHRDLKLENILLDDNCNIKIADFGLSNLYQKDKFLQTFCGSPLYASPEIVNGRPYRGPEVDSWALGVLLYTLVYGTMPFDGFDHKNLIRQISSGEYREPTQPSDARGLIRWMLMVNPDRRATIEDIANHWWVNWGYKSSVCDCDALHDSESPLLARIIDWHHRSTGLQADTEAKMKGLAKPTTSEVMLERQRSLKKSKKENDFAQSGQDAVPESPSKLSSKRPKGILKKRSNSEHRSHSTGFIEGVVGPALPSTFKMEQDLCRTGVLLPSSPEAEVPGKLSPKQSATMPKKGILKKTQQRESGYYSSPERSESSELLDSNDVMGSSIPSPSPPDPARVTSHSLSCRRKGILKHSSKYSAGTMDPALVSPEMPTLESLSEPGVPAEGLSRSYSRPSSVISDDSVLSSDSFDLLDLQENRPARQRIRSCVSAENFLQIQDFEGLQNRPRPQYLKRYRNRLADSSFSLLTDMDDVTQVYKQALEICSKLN

[13] = target: T4, NUAK family SNF1-like kinase 1 (Homo sapiens); details: at 1 µM
[14] = target: T5, Serine/threonine-protein kinase BRSK1 (Homo sapiens) (UniProt Q8TDC3); details: at 0.1 µM
T5 sequence (whole entry): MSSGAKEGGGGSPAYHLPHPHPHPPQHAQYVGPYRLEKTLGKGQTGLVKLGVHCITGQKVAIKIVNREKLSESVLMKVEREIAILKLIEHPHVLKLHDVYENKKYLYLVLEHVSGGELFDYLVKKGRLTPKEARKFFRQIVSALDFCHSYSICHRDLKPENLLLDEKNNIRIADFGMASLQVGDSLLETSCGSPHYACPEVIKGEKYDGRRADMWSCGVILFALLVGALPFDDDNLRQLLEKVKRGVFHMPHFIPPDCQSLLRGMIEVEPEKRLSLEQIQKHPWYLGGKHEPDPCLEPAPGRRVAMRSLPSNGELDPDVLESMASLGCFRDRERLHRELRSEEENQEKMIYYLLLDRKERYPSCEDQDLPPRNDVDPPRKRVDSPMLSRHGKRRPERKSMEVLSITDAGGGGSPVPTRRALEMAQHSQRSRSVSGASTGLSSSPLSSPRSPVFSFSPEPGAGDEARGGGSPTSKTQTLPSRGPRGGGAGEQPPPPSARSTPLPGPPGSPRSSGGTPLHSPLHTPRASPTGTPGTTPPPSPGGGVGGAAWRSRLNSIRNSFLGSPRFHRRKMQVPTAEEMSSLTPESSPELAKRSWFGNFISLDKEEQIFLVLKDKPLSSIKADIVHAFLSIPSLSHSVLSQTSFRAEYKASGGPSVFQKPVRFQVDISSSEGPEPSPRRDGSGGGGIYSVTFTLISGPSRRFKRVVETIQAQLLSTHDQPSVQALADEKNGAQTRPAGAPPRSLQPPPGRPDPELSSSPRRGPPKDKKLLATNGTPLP

[15] = target: T5, Serine/threonine-protein kinase BRSK1 (Homo sapiens); details: at 1 µM
[16] = target: T6, Serine/threonine-protein kinase BRSK2 (Homo sapiens) (UniProt Q8IWQ3); details: at 0.1 µM
T6 sequence (whole entry): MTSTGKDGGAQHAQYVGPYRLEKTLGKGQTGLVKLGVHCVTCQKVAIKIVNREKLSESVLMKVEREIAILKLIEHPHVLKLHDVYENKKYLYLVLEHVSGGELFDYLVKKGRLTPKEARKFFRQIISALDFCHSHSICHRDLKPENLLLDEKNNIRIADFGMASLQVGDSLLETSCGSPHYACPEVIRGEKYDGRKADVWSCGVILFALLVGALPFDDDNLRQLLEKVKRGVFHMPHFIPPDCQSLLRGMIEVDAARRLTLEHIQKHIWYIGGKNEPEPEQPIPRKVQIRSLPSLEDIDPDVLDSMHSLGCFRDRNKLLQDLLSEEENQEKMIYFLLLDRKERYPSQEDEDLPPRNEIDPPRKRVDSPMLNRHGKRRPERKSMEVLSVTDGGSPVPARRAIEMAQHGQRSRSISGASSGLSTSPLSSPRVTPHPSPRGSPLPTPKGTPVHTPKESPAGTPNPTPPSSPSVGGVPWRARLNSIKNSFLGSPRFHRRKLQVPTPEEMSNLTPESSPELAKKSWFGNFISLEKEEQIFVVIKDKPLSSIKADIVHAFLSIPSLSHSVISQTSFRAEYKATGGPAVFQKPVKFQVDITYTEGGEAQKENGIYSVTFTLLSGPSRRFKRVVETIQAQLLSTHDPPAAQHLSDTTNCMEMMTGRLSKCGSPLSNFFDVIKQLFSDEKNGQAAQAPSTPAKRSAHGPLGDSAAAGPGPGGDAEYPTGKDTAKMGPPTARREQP

[17] = target: T6, Serine/threonine-protein kinase BRSK2 (Homo sapiens); details: at 1 µM
[18] = target: Calcium/calmodulin-dependent protein kinase type 1D (Homo sapiens) (UniProt Q8IU85); details: at 0.1 µM
[19] = target: Calcium/calmodulin-dependent protein kinase type 1D (Homo sapiens) (UniProt Q8IU85); details: at 1 µM
[20] = target: Calcium/calmodulin-dependent protein kinase type II subunit alpha (Homo sapiens) (UniProt Q9UQM7); details: at 0.1 µM;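 further: reported values are averages (mean inhibition of CAMK2A)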
Calcium/calmodulin-dependent protein kinase type II subunit alpha (Homo sapiens), sequence (Q9UQM7 whole entry): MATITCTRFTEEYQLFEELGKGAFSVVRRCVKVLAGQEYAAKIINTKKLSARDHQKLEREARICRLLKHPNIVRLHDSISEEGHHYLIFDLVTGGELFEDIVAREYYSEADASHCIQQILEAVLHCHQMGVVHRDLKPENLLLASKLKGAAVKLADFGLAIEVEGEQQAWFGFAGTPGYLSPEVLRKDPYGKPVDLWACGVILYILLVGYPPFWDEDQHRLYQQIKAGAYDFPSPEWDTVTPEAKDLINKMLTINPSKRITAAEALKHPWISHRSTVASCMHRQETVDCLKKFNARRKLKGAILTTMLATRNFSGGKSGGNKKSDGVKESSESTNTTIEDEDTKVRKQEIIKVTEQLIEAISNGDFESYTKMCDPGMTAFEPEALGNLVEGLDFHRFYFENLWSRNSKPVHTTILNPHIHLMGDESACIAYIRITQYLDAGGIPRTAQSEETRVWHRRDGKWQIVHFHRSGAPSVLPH

Ribosomal protein S6 kinase alpha-6 (Homo sapiens), sequence (Q9UK32 whole entry): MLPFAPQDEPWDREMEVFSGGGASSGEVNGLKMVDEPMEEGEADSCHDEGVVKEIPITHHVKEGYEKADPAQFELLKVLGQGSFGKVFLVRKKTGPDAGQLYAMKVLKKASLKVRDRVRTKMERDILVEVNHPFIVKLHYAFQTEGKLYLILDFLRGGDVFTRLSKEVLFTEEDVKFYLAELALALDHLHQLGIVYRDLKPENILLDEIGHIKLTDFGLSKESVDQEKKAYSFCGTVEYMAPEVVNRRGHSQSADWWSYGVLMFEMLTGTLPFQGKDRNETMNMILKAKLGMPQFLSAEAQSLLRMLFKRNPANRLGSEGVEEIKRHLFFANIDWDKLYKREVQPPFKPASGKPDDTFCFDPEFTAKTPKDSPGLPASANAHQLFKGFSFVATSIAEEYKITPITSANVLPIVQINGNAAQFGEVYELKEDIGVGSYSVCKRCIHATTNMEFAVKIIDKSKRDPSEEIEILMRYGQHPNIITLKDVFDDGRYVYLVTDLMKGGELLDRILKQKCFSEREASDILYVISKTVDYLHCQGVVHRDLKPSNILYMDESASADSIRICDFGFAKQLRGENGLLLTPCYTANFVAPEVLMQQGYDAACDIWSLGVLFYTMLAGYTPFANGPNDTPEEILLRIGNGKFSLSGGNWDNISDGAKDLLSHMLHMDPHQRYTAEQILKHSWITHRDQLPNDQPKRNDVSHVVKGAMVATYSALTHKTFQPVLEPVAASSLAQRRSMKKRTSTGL
5'-AMP-activated protein kinase catalytic subunit alpha-2 (Homo sapiens), sequence (P54646 whole entry, looked up): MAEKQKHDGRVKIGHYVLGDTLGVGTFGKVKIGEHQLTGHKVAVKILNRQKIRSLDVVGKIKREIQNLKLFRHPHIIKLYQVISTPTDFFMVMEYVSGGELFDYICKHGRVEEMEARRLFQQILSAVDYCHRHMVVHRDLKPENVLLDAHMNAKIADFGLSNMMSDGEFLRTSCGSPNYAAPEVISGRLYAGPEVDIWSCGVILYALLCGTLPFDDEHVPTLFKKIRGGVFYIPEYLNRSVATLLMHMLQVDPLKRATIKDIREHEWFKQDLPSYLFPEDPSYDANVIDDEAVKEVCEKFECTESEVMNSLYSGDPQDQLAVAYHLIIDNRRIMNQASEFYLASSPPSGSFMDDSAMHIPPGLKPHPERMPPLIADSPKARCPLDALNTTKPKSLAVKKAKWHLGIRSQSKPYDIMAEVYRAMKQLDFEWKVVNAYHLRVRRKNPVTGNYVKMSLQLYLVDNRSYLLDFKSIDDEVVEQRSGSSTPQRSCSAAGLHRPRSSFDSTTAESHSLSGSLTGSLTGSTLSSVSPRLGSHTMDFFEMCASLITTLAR
Calcium/calmodulin-dependent protein kinase type 1D (Homo sapiens), sequence (Q8IU85 whole entry, looked up): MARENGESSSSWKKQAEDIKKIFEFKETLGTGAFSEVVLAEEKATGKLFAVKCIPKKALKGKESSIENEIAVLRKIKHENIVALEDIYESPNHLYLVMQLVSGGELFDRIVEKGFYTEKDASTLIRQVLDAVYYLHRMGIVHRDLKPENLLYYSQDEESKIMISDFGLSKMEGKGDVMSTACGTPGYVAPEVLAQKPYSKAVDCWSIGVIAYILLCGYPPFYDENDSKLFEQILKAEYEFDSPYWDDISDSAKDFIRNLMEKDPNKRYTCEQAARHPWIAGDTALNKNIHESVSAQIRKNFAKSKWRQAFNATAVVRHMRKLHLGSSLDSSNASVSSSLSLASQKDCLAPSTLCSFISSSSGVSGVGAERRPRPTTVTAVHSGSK
5'-AMP-activated protein kinase catalytic subunit alpha-1 (Homo sapiens), sequence (Q13131 whole entry, looked up): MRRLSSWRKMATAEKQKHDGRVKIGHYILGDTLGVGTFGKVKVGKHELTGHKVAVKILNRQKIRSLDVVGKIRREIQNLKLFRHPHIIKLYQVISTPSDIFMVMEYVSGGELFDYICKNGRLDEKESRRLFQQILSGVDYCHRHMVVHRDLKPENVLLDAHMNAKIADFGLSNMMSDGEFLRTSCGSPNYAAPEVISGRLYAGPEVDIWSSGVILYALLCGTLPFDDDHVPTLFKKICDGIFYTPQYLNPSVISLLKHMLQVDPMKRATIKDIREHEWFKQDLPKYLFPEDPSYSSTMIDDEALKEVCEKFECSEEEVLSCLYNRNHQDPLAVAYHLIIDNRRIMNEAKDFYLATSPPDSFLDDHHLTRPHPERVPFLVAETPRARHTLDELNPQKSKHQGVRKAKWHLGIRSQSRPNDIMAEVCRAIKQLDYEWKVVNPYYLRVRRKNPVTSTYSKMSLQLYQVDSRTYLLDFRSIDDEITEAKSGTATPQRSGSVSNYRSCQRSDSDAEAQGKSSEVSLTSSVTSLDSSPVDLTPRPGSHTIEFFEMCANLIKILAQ

Row | Compound | inhibition [1] | inhibition [2] | inhibition [3] | inhibition [4] | inhibition [5] | inhibition [6] | inhibition [7] | inhibition [8] | inhibition [9] | inhibition [10] | inhibition [11] | inhibition [12] | inhibition [13] | inhibition [14] | inhibition [15] | inhibition [16] | inhibition [17] | inhibition [18] | inhibition [19] | inhibition [20]
1 | COc1cc(C=NNc2ncnc3c2cnn3-c2ccccc2)ccc1O | 6.36% | 4.35% | 12.3% | 1.73% | 12.3% | 1.97% | 1.32% | 2.74% | 4.76% | 0.75% | 6.79% | 16.1% | 57.3% | 8.76% | 40.1% | 10.3% | 43.5% | 0.83% | 2.96% | 3.14%
2 | NC(=O)c1cccc(Nc2nccc(Nc3cccc4[nH]ncc34)n2)c1 | 9.04% | -1.84% | 1.71% | -4.35% | -0.81% | -4.06% | -1.36% | 3.35% | 18.5% | 2.4% | 11% | 40.5% | 80.7% | 3.32% | 22% | 2.15% | 19.3% | 0.34% | 4.12% | -4.01%
3 | O=C1NC(=O)C(c2cccc(Cl)c2)=C1Nc1ccc(O)c(Cl)c1 | 21.5% | 2.17% | 0.01% | 0.49% | 3.67% | -0.12% | -0.88% | 1.08% | 8.5% | 0.44% | 11% | 8.01% | 48.3% | 2.57% | 12.9% | 2.05% | 19% | 1.1% | 5.88% | 3.72%
4 | Cc1cc(O)cc(C)c1/C=C/c1cncc(-c2nn[nH]n2)c1 | 0.92% | 3.17% | 2.09% | -1.45% | 1.25% | 1.96% | 3.83% | 3.54% | 3.56% | 3.69% | 4.51% | 3.07% | 5.08% | 3.46% | 19.2% | 2.49% | 13.2% | 0.18% | -0.55% | 6.31%
5 | COc1cc2ncn(-c3cc(OCc4ccccc4Cl)c(C(N)=O)s3)c2cc1OC | 17.2% | 0.97% | 1.67% | 0.56% | 0.22% | 2.12% | 0.41% | 1.36% | 10.7% | 4.07% | 3.59% | 14.3% | 58.6% | 7.81% | 40.6% | 12.4% | 48.6% | 0.78% | 3.64% | -2.74%
6 | NS(=O)(=O)c1ccc(N/N=C2\C(=O)Nc3ccc(C(=O)NCCc4c[nH]cn4)cc32)cc1 | 22.2% | 4.44% | 14.1% | 4.28% | 5.53% | 3.07% | 4.22% | 57.3% | 86.6% | 23.9% | 63.6% | 54.2% | 83.5% | 21.6% | 63.5% | 34.6% | 74.9% | 1.24% | 3.93% | 5.62%
